According to PubChem BioAssay (NCI):
This is part of a sample that, as a whole, favours compounds with a hit. Of some 83,000 tested, about 20% had one in any assay.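 Plates (96-well) were seeded with cells, treated with compound at one concentration, and incubated for 48 hours before percent growth was determined.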 A number with no mark means an inactive call. Active and inactive are the calls of the source. The calls were made as follows: active = growth percent below 10; inactive = the rest.

Legend:
Assay in all cases: NCI-60 one-dose screen, 48 h (100 = growth as untreated, 0 = no growth, -100 = all killed)
Conditions in all cases: 10 µM unless noted
DU-145 prostate = system: DU-145 prostate
K-562 leukemia = system: K-562 leukemia
MALME-3M melanoma = system: MALME-3M melanoma
MDA-MB-231 breast = system: MDA-MB-231 breast
RXF 393 renal = system: RXF 393 renal
SF-268 CNS = system: SF-268 CNS
SF-295 CNS = system: SF-295 CNS
SF-539 CNS = system: SF-539 CNS
UACC-257 melanoma = system: UACC-257 melanoma
M14 melanoma = system: M14 melanoma

Compound | growth (DU-145 prostate) | growth (K-562 leukemia) | growth (MALME-3M melanoma) | growth (MDA-MB-231 breast) | growth (RXF 393 renal) | growth (SF-268 CNS) | growth (SF-295 CNS) | growth (SF-539 CNS) | growth (UACC-257 melanoma) | growth (M14 melanoma)
Cn1cc(C(=O)C[n+]2ccccc2)c2ccccc21 | 109% | 106% | 96.7% | 100% | 99.6% | 94.7% | 102% | 89.6% | 111% | 99.2%
NC(N)=NC(N)=Nc1ccc(Cl)cc1 | 116% | 99% | 116% | 113% | 108% | 95.4% | 98.1% | 103% | 111% | 114%
CC[C@H](C)[C@H](NC(=O)CN(C)C)C(=O)N(C)[C@H](C[C@@H](OC(C)=O)c1nc(C(=O)NC23C4C5C2C2C3C4C52C(=O)OC)cs1)C(C)C (stereo not given in full) | 2.37% (active) | 7.65% (active) | 35.1% | 1.39% (active) | 2.8% (active) | 21.1% | 9.98% (active) | -1.99% (active) | 49.2% | -35.8% (active)
O=C1CN2CCC1CC2 | 103% | 93.9% | 102% | 108% | 111% | 99% | 99.9% | 97.8% | 109% | 104%
Oc1cc(N2CC2)c(O)cc1N1CC1 | 9.43% (active) | 17.1% | -89.6% (active) | 96.9% | -78% (active) | 7.87% (active) | 15.9% | -12% (active) | -47.1% (active) | -50.4% (active)
CC(=O)OC1CC2(O)C(CCC3(C)C(c4ccc(=O)oc4)CCC32O)C2(C)CCC(OC3OC(CO)C(O)C(O)C3O)C=C12 (stereo not given) | -100% (active) | -30.4% (active) | -43.7% (active) | -20.3% (active) | -45% (active) | -97.4% (active) | -62.2% (active) | -97.9% (active) | -62.3% (active) | -78% (active)
O=C(CBr)OCCOC(=O)CBr | 84.2% | 62.5% | 76.3% | 80.6% | -7.57% (active) | 89.9% | 104% | 112% | 83.1% | 81%
CC[C@H](C)[C@H](NC(=O)[C@H]1CCCCN1C)C(=O)N(C)[C@H](C[C@@H](OC(C)=O)c1nc(C(=O)N[C@@H](Cc2ccccc2)C[C@H](C)C(=O)O)cs1)C(C)C | 4.56% (active) | 7.63% (active) | 55.2% | 28.2% | 35.3% | 34.2% | 8.04% (active) | -10.5% (active) | 49.3% | 8.87% (active)
O=C=Nc1ccc(Br)cc1 | 107% | 99.6% | 108% | 108% | 103% | 111% | 94.8% | 110% | 110% | 100%
COc1ccc(O)c2c(=O)c3c(OC)cc4c(c3oc12)[C@@H]1C=CO[C@@H]1O4 | 21.9% | 101% | 62.8% | 67% | 61.6% | 54.9% | 81.6% | 37.9% | 89.6% | 67.4%
CC[C@H](CC[C@@H](C)[C@H]1CC[C@H]2[C@@H]3CC[C@H]4C[C@]5(CC[C@]4(C)[C@H]3CC[C@]12C)OO[C@](C)(C(F)(F)F)O5)C(C)C | 97.2% | 93.9% | 86% | 94.5% | 106% | 87.4% | 94.6% | 97.8% | 95.3% | 97.1%
Cc1cc(Br)c([N+](=O)[O-])cc1[N+](=O)[O-] | 89.4% | 75% | 128% | 97.8% | 103% | 97.2% | 114% | 97.9% | 98.7% | 96.2%
O=[N+]([O-])c1ccc2scc3c4ccccc4nc-3c2c1 | -7.89% (active) | 3.96% (active) | -45% (active) | -76.1% (active) | -96.8% (active) | -0.718% (active) | 84.7% | -45% (active) | -59.9% (active) | -54.8% (active)
CNC(=O)Oc1ccc(Cl)cc1SSc1cc(Cl)ccc1OC(=O)NC | 96.7% | 63.1% | 78.2% | 78.3% | 107% | 65.8% | 75.7% | 98.2% | 79% | 112%
COc1ccc2c(c1)c(-c1nc(-c3c[nH]c4ncccc34)cs1)cn2CCCCN1CCOCC1 | 48.9% | -65.2% (active) | -66.7% (active) | 23.4% | 31.9% | 52.4% | 13.1% | 49.3% | 79.5% | -53.5% (active)
COc1c(O)cc2c(c1OC)-c1ccc(SC)c(=O)cc1C(NC(C)=O)CC2 (stereo not given) | -28.7% (active) | -24.9% (active) | 39.9% | 2.58% (active) | 20.3% | 29.7% | 9.18% (active) | -15% (active) | 20.1% | 15.7%
C/C(=N/OC(=O)N(C)C)c1ccc(Cl)c(Cl)c1 | 121% | 120% | 115% | 105% | 108% | 105% | 112% | 114% | 97.4% | 113%
O=[N+]([O-])c1cc(Cl)c(Cl)c([N+](=O)[O-])c1Cl | 85.4% | 7.08% (active) | -26% (active) | 91.8% | 55.5% | 84.2% | 134% | 103% | 16.1% | 3.65% (active)
CCC(=O)C(CC(C)N1CCCCCC1)(c1ccccc1)c1ccccc1 (stereo not given) | 102% | 82.6% | 93.6% | 92.4% | 129% | 104% | 89.7% | 98.6% | 100% | 98.1%
Cc1c2ccncc2c(C)c2c1[nH]c1ccccc12 | -97.8% (active) | 3.9% (active) | -77.8% (active) | -68.9% (active) | -87.3% (active) | -77.1% (active) | -84.7% (active) | -93.6% (active) | -62.1% (active) | -89.9% (active)
CC1=CC(=Nc2ccc(N(CCCl)CCCl)cc2)C=C(C)C1=O | -39.4% (active) | 17.4% | 8.43% (active) | 40.8% | -80.3% (active) | -9.09% (active) | 14.9% | 4.45% (active) | 19.3% | 29.5%
COc1cc(C2C3=C(CCCC3=O)N(CCO)c3cc4c(cc32)CCC4)cc(OC)c1OC (stereo not given) | 94.1% | 78.7% | 93.1% | 82.1% | 100% | 90.4% | 99.9% | 106% | 67.2% | 98%
[N-]=[N+]=CC(=O)CCC(=O)C=[N+]=[N-] | 127% | 83.9% | 96.3% | 103% | 124% | 121% | 106% | 88.3% | 137% | 102%
CO[C@@H]([CH2][Hg][O]C(=O)c1ccccc1)[C@@H]([CH2][Hg][O]C(=O)c1ccccc1)OC | 91.4% | 30.1% | 35.6% | 88.9% | 114% | 102% | 106% | 102% | 90.7% | 79.5%
C[C@]12CC[C@H]3[C@@H](CC=C4c5nc(-c6ccc(Br)cc6)sc5CC[C@@]43C)[C@@H]1CC[C@@H]2O | 108% | 76.7% | 103% | 89.5% | 3.87% (active) | 90.2% | 63.5% | 9.53% (active) | 114% | 90.5%
